Test results from PubChem BioAssay AID1159580 (chemical genetic matrix, 2015).
The campaign covered roughly 5,500 compounds. About 2,000 (36%) were called active. Another 18% or so got no clear call; they are omitted. No stated cut-off is given here; in the data, active means normalized growth mostly below about 0.91 (no sharp cut-off); inconclusive means no clear call, values can overlap the other calls; inactive means mostly above about 0.92. Some of the results follow.

Assay: chemical genetic growth profiling, strain panel (AID 1159580);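 further: tested at 20 µM; growth read once vehicle control cultures reached saturation at 30 °C; 1 = growth at the plate median or of vehicle wells; lower values mean less growth of the strain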
Conditions: growth OD

Measured: normalized growth

COC(=O)NC(=S)Nc1ccccc1NC(=S)NC(=O)OC
inactive: S. cerevisiae deletion strains, locus YJR075W, strain HOC1, active compounds read low 1.01 | S. cerevisiae deletion strains, locus YKL009W, strain mrt4, active compounds read low 0.995 | S. cerevisiae deletion strains, locus YKL068W, active compounds read low 0.996 | S. cerevisiae deletion strains, locus YKL085W, strain MDH1 (second series), active compounds read low 1 | S. cerevisiae deletion strains, locus YKL085W, strain MDH1, active compounds read low 1 | S. cerevisiae deletion strains, locus YKL160W, strain elf1, active compounds read low 0.952 | S. cerevisiae deletion strains, locus YKL190W, strain CNB1, active compounds read low 1.01 | S. cerevisiae deletion strains, locus YKR001C, strain vps1, active compounds read low 0.991 | S. cerevisiae deletion strains, locus YKR026C, strain gcn3, active compounds read low 0.974 | S. cerevisiae deletion strains, locus YKR091W, strain srl3, active compounds read low 0.97 | S. cerevisiae deletion strains, locus YLL001W, strain dnm1, active compounds read low 0.972 | S. cerevisiae deletion strains, locus YLL026W, active compounds read low 0.981 | S. cerevisiae deletion strains, locus YLL041C, strain sdh2, active compounds read low 0.978 | S. cerevisiae deletion strains, locus YLR027C, strain aat2, active compounds read low 0.975 | S. cerevisiae deletion strains, locus YLR039C, strain RIC1, active compounds read low 1.02 | S. cerevisiae deletion strains, locus YLR058C, strain SHM2, active compounds read low 1 | S. cerevisiae deletion strains, locus YLR102C, strain apc9, active compounds read low 1.01 | S. cerevisiae deletion strains, locus YLR113W, strain HOG1, active compounds read low 0.983 | S. cerevisiae deletion strains, locus YLR221C, strain rsa3, active compounds read low 0.974 | S. cerevisiae deletion strains, locus YLR258W, strain gsy2, active compounds read low 0.985 | S. cerevisiae deletion strains, locus YLR262C, strain YPT6 (second series), active compounds read low 0.987 | S. cerevisiae deletion strains, locus YLR262C, strain YPT6, active compounds read low 0.989 | S. cerevisiae deletion strains, locus YLR268W, strain sec22, active compounds read low 1.07 | S. cerevisiae deletion strains, locus YLR330W, strain CHS5, active compounds read low 1 | S. cerevisiae deletion strains, locus YLR342W, strain FKS1 (second series), active compounds read low 0.988 | S. cerevisiae deletion strains, locus YLR342W, strain FKS1, active compounds read low 0.97 | S. cerevisiae deletion strains, locus YLR357W, strain rsc2, active compounds read low 0.92 | S. cerevisiae deletion strains, locus YLR370C, strain arc18, active compounds read low 0.98 | S. cerevisiae deletion strains, locus YLR371W, strain rom2, active compounds read low 1.02 | S. cerevisiae deletion strains, locus YLR384C, strain iki3, active compounds read low 0.964 | S. cerevisiae deletion strains, locus YLR418C, strain cdc73, active compounds read low 0.972 | S. cerevisiae deletion strains, locus YML016C, strain PPZ1, active compounds read low 1 | S. cerevisiae deletion strains, locus YML032C, strain rad52, active compounds read low 1.05 | S. cerevisiae deletion strains, locus YML120C, strain ndi1, active compounds read low 0.97 | S. cerevisiae deletion strains, locus YML124C, strain tub3, active compounds read low 1 | S. cerevisiae deletion strains, locus YMR058W, strain fet3, active compounds read low 0.957 | S. cerevisiae deletion strains, locus YMR078C, strain ctf18, active compounds read low 1.02 | S. cerevisiae deletion strains, locus YMR125W, strain sto1, active compounds read low 0.974 | S. cerevisiae deletion strains, locus YMR129W, active compounds read low 0.98 | S. cerevisiae deletion strains, locus YMR205C, strain PFK2, active compounds read low 0.97 | S. cerevisiae deletion strains, locus YMR223W, strain ubp8, active compounds read low 0.978 | S. cerevisiae deletion strains, locus YMR231W, strain pep5, active compounds read low 0.993 | S. cerevisiae deletion strains, locus YMR263W, strain SAP30, active compounds read low 1.02 | S. cerevisiae deletion strains, locus YMR307W, strain GAS1, active compounds read low 0.983 | S. cerevisiae deletion strains, locus YNL067W, strain RPL9B, active compounds read low 1.02 | S. cerevisiae deletion strains, locus YNL128W, strain TEP1, active compounds read low 1.01 | S. cerevisiae deletion strains, locus YNL153C, strain GIM3, active compounds read low 0.99 | S. cerevisiae deletion strains, locus YNL183C, strain NPR1, active compounds read low 0.902 | S. cerevisiae deletion strains, locus YNL209W, strain ssb2, active compounds read low 1.01 | S. cerevisiae deletion strains, locus YNL233W, strain BNI4, active compounds read low 1.03 | S. cerevisiae deletion strains, locus YNL248C, strain rpa49, active compounds read low 0.93 | S. cerevisiae deletion strains, locus YNL250W, strain rad50, active compounds read low 0.989 | S. cerevisiae deletion strains, locus YNL271C, strain bni1, active compounds read low 1.01 | S. cerevisiae deletion strains, locus YNL298W, strain CLA4, active compounds read low 0.978 | S. cerevisiae deletion strains, locus YNL307C, strain MCK1, active compounds read low 0.986 | S. cerevisiae deletion strains, locus YNL322C, strain KRE1 (second series), active compounds read low 0.985 | S. cerevisiae deletion strains, locus YNL322C, strain KRE1, active compounds read low 0.998 | S. cerevisiae deletion strains, locus YNR049C, strain mso1, active compounds read low 0.99 | S. cerevisiae deletion strains, locus YNR052C, strain pop2, active compounds read low 1.01 | S. cerevisiae deletion strains, locus YOL006C, strain TOP1, active compounds read low 1.09 | S. cerevisiae deletion strains, locus YOL012C, strain htz1 1.25 | S. cerevisiae deletion strains, locus YOL147C, strain pex11, active compounds read low 1.01 | S. cerevisiae deletion strains, locus YOR001W, strain rrp6, active compounds read low 0.986 | S. cerevisiae deletion strains, locus YOR061W, strain CKA2, active compounds read low 1.01 | S. cerevisiae deletion strains, locus YOR069W, strain VPS5, active compounds read low 1.01 | S. cerevisiae deletion strains, locus YOR070C, strain gyp1, active compounds read low 0.985 | S. cerevisiae deletion strains, locus YOR080W, strain dia2, active compounds read low 1.01 | S. cerevisiae deletion strains, locus YOR083W, strain WHI5, active compounds read low 0.97 | S. cerevisiae deletion strains, locus YOR106W, strain vam3, active compounds read low 0.887 | S. cerevisiae deletion strains, locus YOR136W, strain idh2, active compounds read low 0.999 | S. cerevisiae deletion strains, locus YOR144C, strain elg1, active compounds read low 1.01 | S. cerevisiae deletion strains, locus YOR184W, strain ser1, active compounds read low 1.01 | S. cerevisiae deletion strains, locus YOR231W, strain MKK1, active compounds read low 0.986 | S. cerevisiae deletion strains, locus YOR265W, strain rbl2, active compounds read low 1 | S. cerevisiae deletion strains, locus YOR270C, strain vph1, active compounds read low 0.858 | S. cerevisiae deletion strains, locus YOR290C, strain snf2, active compounds read low 0.959 | S. cerevisiae deletion strains, locus YOR316C, strain cot1, active compounds read low 1.01 | S. cerevisiae deletion strains, locus YPL051W, strain arl3, active compounds read low 0.957 | S. cerevisiae deletion strains, locus YPL055C, strain LGE1, active compounds read low 0.98 | S. cerevisiae deletion strains, locus YPL078C, strain atp4, active compounds read low 0.989 | S. cerevisiae deletion strains, locus YPL106C, strain sse1, active compounds read low 0.998 | S. cerevisiae deletion strains, locus YPL240C, strain hsp82, active compounds read low 1 | S. cerevisiae deletion strains, locus YPL241C, strain CIN2, active compounds read low 1.01 | S. cerevisiae deletion strains, locus YPL256C, strain CLN2, active compounds read low 1.01 | S. cerevisiae deletion strains, locus YPR119W, strain clb2, active compounds read low 1.02 | S. cerevisiae deletion strains, locus YPR141C, strain kar3, active compounds read low 0.994 | S. cerevisiae deletion strains, locus YPR163C, strain tif3, active compounds read low 1.03 | S. cerevisiae deletion strains, locus YPR167C, strain met16, active compounds read low 1.01 | S. cerevisiae deletion strains, strain wtn01, active compounds read low 1.02 | S. cerevisiae strains, strain wild type, active compounds read low 0.996
active: S. cerevisiae deletion strains, locus YLR320W, strain mms22, active compounds read low 0.856 | S. cerevisiae deletion strains, locus YNL071W, strain lat1, active compounds read low 0.772
